# Hits are enriched below; roughly 4% of the tested compounds scored in any of these assays.
# TRHR enhancer-1: allosteric enhancers of human TRH receptor; 360,000 compounds, 0.66% hits; TRHR cells, fluo-8 calcium fluorescence, EC20 TRH enhancement; AID 493056; enhancement, % at 2 µM; P34981; in the data active = enhancement above about 30%; note: 0% is about no effect
# Target sequence (P34981 whole entry, looked up): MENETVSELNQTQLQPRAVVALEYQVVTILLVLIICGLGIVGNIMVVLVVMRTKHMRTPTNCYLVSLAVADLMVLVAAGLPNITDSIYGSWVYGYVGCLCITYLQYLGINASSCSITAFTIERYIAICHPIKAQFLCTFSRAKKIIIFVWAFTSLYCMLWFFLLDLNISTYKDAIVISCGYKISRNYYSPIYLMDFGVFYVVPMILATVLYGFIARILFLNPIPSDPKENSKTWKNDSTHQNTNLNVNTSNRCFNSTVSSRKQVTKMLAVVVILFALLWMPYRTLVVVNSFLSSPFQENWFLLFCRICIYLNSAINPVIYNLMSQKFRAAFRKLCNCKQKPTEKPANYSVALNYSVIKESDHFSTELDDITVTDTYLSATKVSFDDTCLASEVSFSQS
#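 TRHR-expressing cells loaded with fluo-8 calcium dye were read kinetically (ex 480/em 530) during compound addition, then stimulated with an EC20 of TRH (10 nM final). Enhancement of the Gq-mediated intracellular calcium response was scored.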
# D1 agonist: activates the human D1 dopamine receptor; P21728; HEK293 T-REx D1 cells, calcium flux, agonist mode; activation, % at 2 µM; 360,000 compounds, 1% hits; AID 504660; in the data active = activation above about 30%; note: 0% is about no effect
#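 Agonism was scored from calcium flux recorded over 180 s (1 read/s) after pintool compound addition, following a 10-cycle baseline. Cells were inducible force-coupled HEK293 TREx D1, plated overnight at 30 C and loaded with no-wash calcium dye.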
# TRHR agonist-1: agonists of human TRH receptor; P34981; TRHR cells, calcium flux fluo-8, FDSS agonist mode; activation, % at 2 µM; 360,000 compounds, 0.18% hits; AID 493084; in the data active = activation above about 30%; note: 0% is about no effect
#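 TRHR-expressing cells loaded with fluo-8 calcium dye; 23 nL library compound pin-transferred, kinetic FDSS fluorescence (Ex 480/Em 530) recorded about 180 s for agonist-induced calcium release, before a 10 nM TRH EC20 addition for potentiator mode.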
# D1 antagonist: human D1 dopamine receptor antagonism. HEK293 TREx D1 cells, calcium flux, dopamine EC80; stronger effect = lower value. activity change, negative = inhibition, % at 10 µM. 360,000 compounds, 3.2% hits; in the data active = activity change below about -30%; note: % is set by controls: 0 for no effect and ±100 for the full control effect
#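 Cells carrying a force-coupled, tetracycline-inducible human D1 receptor report calcium flux. Each well gets a 10 s baseline, compound with 180 s monitoring, then an EC80 dopamine stimulus with a second 180 s kinetic read.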
# Glioma ERSR ind: induces the endoplasmic reticulum stress response in human glioma cells; U87-MG GRP78 promoter luciferase reporter, 16 h; Potency, µM, for inactives: at the highest dose activation, actives largely listed as activators; 420,000 compounds, 0.02% hits; AID 602332; note: potency is the fitted concentration of half-maximal effect; series mostly up to about 76 µM; % of control where 0% means no effect; nearly all actives have a fitted effect of over 35% in size
#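 Stably transfected U87-MG human glioma cells carrying a GRP78-based luminescent sensor were seeded at 1000 cells/well, pin-dosed with compounds and incubated 16 h. Luciferase reagent was then added, and end-point luminescence was read after 10 min at room temperature.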
# D1 PAM: enhances dopamine response at the human D1 receptor; HEK293 TREx D1 cells, calcium flux, dopamine EC20 potentiation; potentiation, % at 10 µM; 360,000 compounds, 0.036% hits; AID 504651; in the data active = potentiation above about 30%; note: 0% is about no effect
# TRHR enhancer-2: human TRH receptor allosteric enhancement confirmation | activity change, negative = inhibition, % at 46.1 µM | shares compounds with TRHR enhancer-1 | 970 tested, under 10 active | TRH receptor cell assay, enhancer confirmation qHTS;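 note: compound effect scored on response to added TRH at EC20 of 10 nM; 0% is about no effect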
# TRHR agonist-2: confirmation of human TRH receptor agonists. 970 compounds, 8% hits. TRHR-expressing cells, agonist activation read-out. AID 493078. Potency, µM (highest dose often 46.1 µM), without a hit: at the top dose activation, usual class: activators. shares compounds with TRHR enhancer-1; note: potency is the fitted concentration of half-maximal effect; 0% is about no effect; nearly all actives have a fitted effect of over 75% in size
# The depositor's hits bear a star; ? = inconclusive; nt = no result given. Unless noted, calls come from the whole dose curve; as a rule, active = well fitted curve in the direction sought with a large enough effect; inconclusive = small, poorly fitted or top-dose-only effect, or another doubt; inactive = no such curve, though single readings can be large; an effect the other way counts as inactive or inconclusive.
SMILES,TRHR enhancer-1,D1 agonist,TRHR agonist-1,D1 antagonist,Glioma ERSR ind,D1 PAM,TRHR enhancer-2,TRHR agonist-2
Cc1cccc(N2CCN(C(=O)NC3CCCCC3)CC2C)c1 (stereo not given),42*,3,0,-20,-1%,2,-9,2%
CCN(CC)C(=O)C1c2ccccc2Oc2ccccc21,46*,32*,3,-1,-6%,3,-8,1%
COCCNC(=S)N/N=C/c1ccc(-c2ccc([N+](=O)[O-])cc2)o1,2,88*,34*,-4,-1%,2,-8,10µM*
Cc1sc2ncnc(SCC(=O)NC3CC3)c2c1C,2,1,0,3,-6%,4,nt,nt
COc1ccccc1NC(=O)COC(=O)c1c(NC(C)=O)sc(C)c1C,nt,nt,nt,nt,-3%,nt,nt,nt
Cc1[nH]nc(Nc2ccccc2)c1[N+](=O)[O-],-5,2,0,-22,5%,3,nt,nt
Cc1ccc(C(=O)NCc2nnc(SCC(=O)NC(C)c3ccccc3)n2C)cc1 (stereo not given),43*,2,-1,1,-4%,-1,7,-1%
CCOc1ccc(-n2c(=O)c3sccc3n(CC(=O)NCC3CCCO3)c2=O)cc1 (stereo not given),6,6,0,-7,-3%,nt,nt,nt
Cc1ccc2nc(C3CCCCC3)c(CC(C)(C)C)n2c1,nt,nt,nt,nt,-1%,nt,nt,nt
COC(=O)Cc1c(O)ccn(CCc2ccccc2)c1=O,51*,2,2,1,-3%,15,2,5%
O=C(Cn1cnc2c(nnn2Cc2ccccc2)c1=O)N1CCN(c2ccccc2)CC1,89*,1,-1,7,1%,-2,-4,0%
CCN(CC)c1ccc(/C=C2\SC(N)=NC2=O)cc1,27,60*,29,8,1%,0,1,?
CC1CCN(C(=O)c2ccc(NS(=O)(=O)c3ccccc3)cc2)CC1,44*,7,-1,-32*,2%,-8,1,1%
O=S(=O)(c1ccccc1)N1CCc2ccccc2C1,2,3,0,-4,-2%,-3,nt,nt
Cc1ccc(-c2nnc(Nc3ccc(CC(N)=O)cc3)c3ccccc23)cc1S(N)(=O)=O,52*,2,0,2,-3%,1,-5,3%
CCOC(=O)C1=C(O)/C(=C/c2cc(OC)c(O)c(OC)c2)SC1=Nc1ccc(OC)cc1,8,17,27,-64*,-5%,-14,-1,?
CCOc1ccc(NC(=O)Nc2cccnc2)cc1,18,0,-1,-2,4%,1,nt,nt
CC1CCN(S(=O)(=O)c2cc(C(=O)N3CCN(c4ncccn4)CC3)ccc2Br)CC1,3,6,0,-8,-4%,-5,nt,nt
O=C(NCCSc1ccc(Br)cc1)c1ccccc1,2,-1,-1,-8,-3%,-5,nt,nt
S=C(Nc1ccc(Br)cc1)N1CCCC1,41*,5,0,-9,0%,-2,-3,0%
COC(=O)c1ccc(C2c3c(oc4ccc(C)cc4c3=O)C(=O)N2Cc2ccc3c(c2)OCO3)cc1 (stereo not given),7,0,0,2,-6%,-1,nt,nt
Cc1ccccc1OCC(O)CN1CCCCC1 (stereo not given),43*,6,0,-9,-5%,0,-5,1%
COc1ccc(CCn2c(=N)c(C(=O)NC3CCCC3)cc3c(=O)n4ccccc4nc32)cc1OC,-2,1,1,8,7%,-2,nt,nt
Oc1c(/C=N/c2ccccn2)sc2ccccc12,41*,14,7,10,-4%,-2,7,?
c1ccc(-c2cn3nc(-c4ccccc4)c(-c4ccccc4)nc3n2)cc1,-7,73*,50*,5,1%,-6,6,21µM*
SMILES,TRHR enhancer-1,D1 agonist,TRHR agonist-1,D1 antagonist,Glioma ERSR ind,D1 PAM,TRHR enhancer-2,TRHR agonist-2
COc1ccc2c(c1)CC(C(=O)NCCN1CCN(c3cccc(C)c3C)CC1)CO2 (stereo not given),-4,12,0,-14,-2%,-4,nt,nt
Cc1cccc2c(C(O)c3cn(C)c4ccccc34)c[nH]c12 (stereo not given),nt,nt,nt,nt,2%,nt,nt,nt
CC1CCCC(C)N1C(=O)CN1C(=O)NC2(CCOc3ccccc32)C1=O (stereo not given),45*,5,0,-31*,-2%,-4,5,8%
CCN(C(=O)COC(=O)/C=C/c1ccccc1Cl)c1c(N)n(Cc2ccccc2)c(=O)[nH]c1=O,52*,1,1,4,-2%,2,-3,2%
Cc1cccc(C)c1OCC(=O)N=Nc1c(O)[nH]c2ccc(Br)cc12,3,1,0,15,-5%,-4,nt,nt
CC(C)CC(NC(=O)CNC(=O)C(Cc1ccc(O)cc1)NC(=O)C(CO)NC(=O)C(Cc1c[nH]c2ccccc12)NC(=O)C(Cc1cnc[nH]1)NC(=O)C1CCC(=O)N1)C(=O)NC(CCCN=C(N)N)C(=O)N1CCCC1C(=O)NCC(N)=O (stereo not given),nt,nt,nt,nt,-4%,nt,nt,nt
COc1ccc(CCN2C(=O)N(c3ccc(F)cc3)C(=O)C2CC(=O)Nc2ccccc2)cc1 (stereo not given),-6,-1,0,3,1%,0,nt,nt
COCCN1CCN(Cc2cn(C)nc2-c2ccc(Oc3ccccc3)cc2)CC1,44*,8,0,-4,-3%,2,-5,2%
CC(=O)Nc1sc(N/N=C/c2ccccc2)nc1-c1ccc(C)cc1,-2,0,-1,1,3%,-2,nt,nt
Cc1ccc(OCC(=O)c2cc(C)n(C)c2C)c([N+](=O)[O-])n1,44*,5,0,-3,0%,-3,-5,0%
Cc1nn(CC(=O)Nc2ccc3c(c2)nc(CCN2CCCCC2)n3C)c(=O)c2ccccc12,5,3,0,4,-6%,1,nt,nt
COc1ccccc1C(=O)Oc1ccc2c(c1)O/C(=C\c1ccncc1)C2=O,-3,36*,29,33,-1%,-4,-8,?
CCN(C(=O)C1CCCN(c2ncnc3c2nc2n3CCCCC2)C1)c1cccc(C)c1 (stereo not given),2,-1,-1,-1,-2%,0,nt,nt
O=C(Nc1ncccc1O)c1c(O)c2ccccc2[nH]c1=O,-6,0,27,15,-3%,-3,5,-1%
COc1cccc(N2CCN(C(=O)c3c4c(nc5ccccc35)C(=O)N(C3CCCCC3)C4)CC2)c1,4,1,-1,-23,3%,-2,nt,nt
COc1ccccc1OCC(=O)OCC(=O)Nc1sccc1C(N)=O,-2,7,34*,-23,-1%,-4,-1,?
CC(C)CCNC(=O)CN(Cc1ccco1)C(=O)CCC(=O)Nc1nccs1,-3,-3,0,-1,-4%,2,nt,nt
Cc1ccc(CNC(=O)CCC(=O)Nc2nnc(C(C)C)s2)cc1,-3,-1,0,22,-4%,0,nt,nt

# Screens (PubChem BioAssay)
